From PubChem BioAssay
PI5P4K alpha inh: inhibitors of human PI5P4K alpha. P48426. PI5P4Kalpha enzyme, ADP-Glo luminescence, 60 min; active compounds read low. max response, %. 330,000 tested, 1.2% active. AID 652105; active = max response of -50% or lower; inconclusive = between -30% and -50%; inactive = -30% or higher; note: value at the top dose of about 77 µM
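ADP-Glo luminescence end-point after a 60 min room-temperature kinase reaction. PI5P4Kalpha and substrate in HEPES pH 7.4 buffer with EGTA, 0.1% CHAPS and 5% DMSO; ATP at 5 microM final.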
Akt phos inh: Akt phosphorylation inhibition; activity change, % for hits at 50 µM; Neuro2A IGF-stimulated pAkt S473 HTRF, 20 min; active compounds read low; 360,000 tested, 0.32% active; AID 651550; in the data active = activity change below about -80%; inconclusive = mostly about -51% to -80%
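Single-point screen (50 µM final compound) in Neuro2A cells stimulated 20 min with 6 nM IGF at 37 deg C. After lysis, Ser473-phosphorylated Akt read by HTRF (ex 330 nm, em 615/665 nm) as the 665/615 ratio.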
Six1-Eya2 blk: Six1/Eya2 interaction inhibition; activity change, % (no concentration beside the values); AlphaScreen GST-Six1/His-Eya2 binding, biochemical; active compounds read low; 360,000 tested, 0.56% active
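Homogeneous AlphaScreen proximity assay pairing GST-Six1 with His-tagged Eya2 (added as 5X mix: 250 nM and 500 nM) in 50 mM Tris pH 8.0, 300 mM NaCl, 1 mM TCEP. Glutathione donor and nickel acceptor beads; 1 h, 37 °C, dark.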
CtBP-E1A blk: inhibitors of CtBP/E1A interaction; 340,000 tested, 0.49% active; activity change, % (test concentration not listed); AlphaScreen GST-E1A/His-CtBP binding, 1536-well; active compounds read low; AID 651724
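AlphaScreen with 125 nM GST-E1A and 125 nM His-CtBP (5X stocks) in Tris pH 8.0, 300 mM NaCl, BSA, Tween 20, TCEP. Compounds preincubated 2 h at 37 deg C, then glutathione donor/nickel acceptor beads added for 1 h at 37 deg C in dark.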
PI4K2A inh: blocks human PI4K2A kinase activity; Q9BTU6; purified PI4K2A, ADP-Glo luminescence, 1 h; active compounds read low; activity change, negative = inhibition, % at 76.9 µM; 420,000 tested, 0.13% active; in the data active = activity change below about -50%; inconclusive = mostly about -30% to -49%;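 note: -100% = wells without enzyme as full effect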
Target sequence (Q9BTU6 whole entry, looked up): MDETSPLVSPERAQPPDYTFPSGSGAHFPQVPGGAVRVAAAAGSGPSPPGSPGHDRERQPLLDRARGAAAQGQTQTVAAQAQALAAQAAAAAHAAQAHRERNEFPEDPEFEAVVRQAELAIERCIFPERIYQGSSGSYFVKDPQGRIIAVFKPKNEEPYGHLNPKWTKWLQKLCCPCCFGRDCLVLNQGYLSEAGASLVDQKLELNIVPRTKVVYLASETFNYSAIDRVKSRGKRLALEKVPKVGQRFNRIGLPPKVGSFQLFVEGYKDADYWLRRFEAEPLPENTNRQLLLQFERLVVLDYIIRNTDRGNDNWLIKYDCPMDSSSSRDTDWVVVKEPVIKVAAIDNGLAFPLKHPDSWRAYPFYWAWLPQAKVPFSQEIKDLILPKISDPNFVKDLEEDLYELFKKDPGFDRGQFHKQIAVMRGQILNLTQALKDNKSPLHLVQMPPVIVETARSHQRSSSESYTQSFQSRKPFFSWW
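PI4K2A activity was measured by ADP-Glo luminescence: enzyme (4 ug/mL stock) and phosphatidylinositol (1.2 mM stock) in Tris pH 7.5/MgCl2/EGTA/Triton X-100 buffer were reacted with ATP (300 microM stock) for one hour at ambient temperature.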
* = called active by the depositor; i = inactive; ? = inconclusive; . = no result given. Sampled rows, rich in hits. Any-hit rate of the full collection: about 1.8%. Cut-off read from the data, not from the text of the source, unless noted: active = activity change below about -65%; inconclusive = mostly about -30% to -63%; inactive = weaker than that. Unless noted, % is set by controls: 0 for no effect and ±100 for the full control effect.

SMILES | PI5P4K alpha inh | Akt phos inh | Six1-Eya2 blk | CtBP-E1A blk | PI4K2A inh
CSc1ccc(C2c3c(oc4cc(C)cc(C)c4c3=O)C(=O)N2CCO)cc1 (configuration not stated) | . | . | . | . | -1
O=C(OCCOCCN=C1NS(=O)(=O)c2ccccc21)c1ccccc1 | 2 | i | 8 | 5 | 3
CC1(NC(=O)/C=C/c2nc3ccccc3s2)CCS(=O)(=O)C1 (configuration not stated) | -56* | i | -8 | . | -19
Cc1ccc2cccc(NS(=O)(=O)c3ccccc3)c2n1 | 0 | i | -1 | -2 | -2
O=C(CSc1ccc(-c2ccco2)nn1)N1CCCC1 | -4 | i | 6 | -7 | -9
O=C(NC(=S)NNC(=O)c1cnccn1)c1ccc(Cl)cc1 | -20 | i | -92* | -95* | 2
N#CC1=C2SCN(C3CCCCC3)CN2C(=O)CC1c1ccc(Br)cc1 (configuration not stated) | . | . | . | . | -2
Cc1ccccc1/C=C1\SC(=S)N(/N=C/c2cc([N+](=O)[O-])ccc2O)C1=O | ? | i | ? | -92* | -3
Cc1ccc(NS(=O)(=O)c2c(C(=O)N3CCC(C)CC3)c(C)n(C)c2C)cc1Cl | . | . | . | . | 4
C/C=C\C=C\C(=O)N1CC2(CC(c3cccc(NC(=O)CC(c4ccccc4)c4ccccc4)c3)=NO2)C[C@H]1C(N)=O (some centres not stated) | -71* | i | -9 | . | -19
COc1ccc(C(=O)COC(=O)C2CC3CCCC(C2)C3=O)cc1Br (configuration not stated) | 6 | i | -3 | 7 | -4
COc1ccc(CC(=O)NNC(=O)c2ccccn2)cc1 | 0 | i | ? | -74* | -7
COc1ccc(/C=N/NC(=O)c2[nH]c3ccc(Cl)cc3c2-c2ccccc2)c(C(=O)O)c1OC | -5 | i | -72* | ? | -3
Cc1[nH]n(-c2ccccc2)c(=O)c1/C=N/NC(=O)c1cccc(F)c1 | -4 | i | -92* | . | -10
O=C(NNC(=O)c1cccc(-n2cccc2)c1)c1ccc(F)cc1 | -68* | i | -19 | -10 | -14
CC(C(=O)Nc1ccc([N+](=O)[O-])cc1Cl)N1CCN(S(=O)(=O)c2cccs2)CC1 (configuration not stated) | 4 | i | 0 | -10 | 0
S=C1SCN(Cc2ccccc2)CN1Cc1ccco1 | -75* | i | -30 | 0 | -22
COc1cc(NS(=O)(=O)c2ccc(NC(=O)COc3ccccc3Cl)cc2)nc(OC)n1 | 0 | -125%* | -2 | 9 | 1
O=C(Cc1ccccc1)c1ccccn1 | -23 | i | -78* | -5 | -9
C=CCn1c(N/N=C/c2ccc(O)cc2)nc2ccccc2c1=O | -1 | i | -2 | -2 | -4
N/C(Cc1ccc([N+](=O)[O-])cc1)=N\OC(=O)COc1ccccc1Cl | -59* | i | -4 | -19 | 1
O=[N+]([O-])c1cccc(/C=C/c2nc[nH]c2[N+](=O)[O-])c1 | 2 | i | -3 | ? | 7
O=C1C(=Cc2ccco2)CCC1=Cc1ccco1 | -84* | i | -83* | -1 | -59*
Fc1ccc(N=c2ssnc2Cl)c(F)c1 | -62* | i | -20 | 10 | -8
Cc1cc(Br)ccc1NC(=O)CN(C)C(=O)CSC(=S)N1CCCC1 | 5 | i | -7 | 14 | -4
SMILES | PI5P4K alpha inh | Akt phos inh | Six1-Eya2 blk | CtBP-E1A blk | PI4K2A inh
O=S(=O)(c1cccc(C(F)(F)F)c1)n1c(/C=C/c2ccccc2)nc2ccccc21 | . | . | . | . | -61*
CCCS(=O)(=O)NC(=O)C1(C)CCCN(C(=O)c2ccco2)C1 (configuration not stated) | 1 | i | 3 | 7 | -1
COc1ccc(N2CCN(C(=O)CNC(=O)c3cn(-c4ccccc4OC)c(=O)c4ccccc34)CC2)cc1 | -3 | i | -6 | 0 | -18
COc1cc(/C=C2/C(=O)NN(c3ccc(C)c(Cl)c3)C2=O)cc([N+](=O)[O-])c1O | -67* | i | -12 | . | -4
O=C(NC(=S)NNC(=O)c1ccccc1O)c1cccnc1 | -1 | i | -90* | . | 1
Cc1ccc(S(=O)(=O)NCC(=O)OCc2ccccc2)cc1 | -2 | i | 3 | 6 | 3
